For part of these data: Measured potencies and affinities stand elsewhere.

By Inhibition is commonly meant the change of the read-out against control, counted positive when it falls.

One assay has as its system Staphylococcus aureus. As to the kind of experiment: Antibacterial activity against Staphylococcus aureus MRSA ATCC 43300 (CO-ADD:GP_020); MIC in CAMBH media using NBS plates, by Resazurin F(560/590). It is filed as functional. To be noted: Concentration 20 uM, ASSAY_TEST Inhibition of Bacterial Growth, detection method Resazurin, Fluorescence (ex560/em590), MEDIA CAMHB, plate type 384well, CORNING #3640, time 18 hr. (The colour change of resazurin is a common sign of viable cells or microbes.)

In the next assay the test system is Acinetobacter baumannii. As to the kind of experiment: Antibacterial activity against Acinetobacter baumannii ATCC 19606 (CO-ADD:GN_034); MIC in CAMBH media using NBS plates, by Resazurin F(560/590). It counts as functional. To be noted: Concentration 20 uM, ASSAY_TEST Inhibition of Bacterial Growth, detection method Resazurin, Fluorescence (ex560/em590), MEDIA CAMHB, plate type 384well, CORNING #3640, time 18 hr.

Another assay has as its system Escherichia coli. The assay can be described thus: Antibacterial activity against Escherichia coli ATCC 25922 (CO-ADD:GN_001); MIC in CAMBH media using NBS plates, by Resazurin F(560/590). It is filed as functional. To be noted: Concentration 20 uM, ASSAY_TEST Inhibition of Bacterial Growth, detection method Resazurin, Fluorescence (ex560/em590), MEDIA CAMHB, plate type 384well, CORNING #3640, time 18 hr.

A further assay has as its system Klebsiella pneumoniae. Particulars: Concentration 20 uM; ASSAY_TEST Inhibition of Bacterial Growth; detection method Absorption (OD600); MEDIA CAMHB; plate type 384well; NBS; CORNING #3640; time 18 hr.
The test system of another assay is Candida albicans. Particulars: 20 µM.
In a further assay the test system is Cryptococcus neoformans. To be noted: Concentration 20 uM; ASSAY_TEST Inhibition of Fungal Growth; detection method Resazurin; Absorption (OD600-OD570); plate type 384well; NBS; CORNING #3640.

On to `S=C1N(c2ccccc2)CN(C2CCCCC2)CN1c1ccccc1`, for which the Inhibition in the assay with Staphylococcus aureus was 0.84%; in the assay with Acinetobacter baumannii, 12.71%; in the assay on Escherichia coli, -2.84%; in the assay with Klebsiella pneumoniae, 1.62%; in the assay with Candida albicans, 3.07%; in the assay with Cryptococcus neoformans it was -5.37%.
With `C/C(=N\O)C1CC(CC(=O)O)C1(C)C` (stereo unspecified), the Inhibition in the assay with Staphylococcus aureus is -0.7%; in the assay with Acinetobacter baumannii, -12.7%; in the assay on Escherichia coli it was 4.91%; in the assay with Klebsiella pneumoniae it was 2.97%; in the assay on Candida albicans, 2.15%; with Cryptococcus neoformans, -5.7%.
For `O=[N+]([O-])c1ccc2c3ccccc3[s+]([O-])c2c1` (stereo unspecified), the Inhibition in the assay with Staphylococcus aureus was 5.76%; with Acinetobacter baumannii, 5.87%; in the assay with Escherichia coli it was 8.3%; in the assay on Klebsiella pneumoniae it was 9.17%; in the assay with Candida albicans, 6.79%; in the assay on Cryptococcus neoformans, -11.15%.
With `O=C(O)c1ccccc1-n1c2ccccc2c2ccccc21`, the Inhibition in the assay with Staphylococcus aureus was 10.38%; with Acinetobacter baumannii it was 6.58%; in the assay with Escherichia coli, 7.31%; in the assay on Klebsiella pneumoniae it was 10.24%; with Candida albicans, 4.15%; in the assay with Cryptococcus neoformans it was -5.74%.
Regarding `Cc1ccc2c(c1)sc1nncn12`, the Inhibition is 15.32% with Staphylococcus aureus; -15.79% in the assay on Acinetobacter baumannii; 12.68% with Escherichia coli; 5.69% in the assay with Klebsiella pneumoniae; -0.75% in the assay on Candida albicans; -11.46% in the assay on Cryptococcus neoformans.
Regarding `O=C(Nc1cccc([N+](=O)[O-])c1)c1ccc2ccccc2c1O`, the Inhibition in the assay with Staphylococcus aureus was 0.95%; in the assay on Acinetobacter baumannii, -11.75%; in the assay with Escherichia coli, 6.76%; in the assay with Klebsiella pneumoniae, 12.38%; in the assay with Candida albicans, 3.5%; in the assay on Cryptococcus neoformans, 4.47%.
Turning to `CN(C)c1ccc(/C=N/NC(=O)c2cnc3ccccc3c2)cc1`, the Inhibition in the assay on Staphylococcus aureus was 17.84%; with Acinetobacter baumannii, 9.63%; in the assay on Escherichia coli, 3.71%; in the assay with Klebsiella pneumoniae, 14.91%; in the assay on Candida albicans, 2.44%; with Cryptococcus neoformans, 3.68%.
On to `N#C/N=C/N1CC=C(c2ccc(Cl)cc2)CC1`, for which the Inhibition in the assay on Staphylococcus aureus is 11.33%; in the assay on Acinetobacter baumannii, 10.12%; in the assay with Escherichia coli, 1.23%; in the assay with Klebsiella pneumoniae it was 20.23%; with Candida albicans it was 8.73%; in the assay with Cryptococcus neoformans it was -3.92%.
As for `CCOC(=O)Cn1nc2oc(=O)c(CCN3CCN(c4ccccc4OC)CC3)c(C)c2c1C`, the Inhibition was 17.7% in the assay on Staphylococcus aureus; -3.04% with Acinetobacter baumannii; 11.66% in the assay with Escherichia coli; 16.06% in the assay with Klebsiella pneumoniae; 2.37% in the assay with Candida albicans; -3.33% with Cryptococcus neoformans.
`Cc1ccc(Nc2c(O)ncnc2O)cc1C`: the Inhibition was -23.26% in the assay on Staphylococcus aureus; -4.13% in the assay with Acinetobacter baumannii; -16.23% in the assay on Escherichia coli; 1.1% in the assay on Klebsiella pneumoniae; 0.31% in the assay with Candida albicans; 16.78% in the assay on Cryptococcus neoformans.
Consider `Nn1c(Cc2ccccc2)nnc1Cc1ccccc1`, for which the Inhibition in the assay with Staphylococcus aureus is 7.31%; in the assay with Acinetobacter baumannii, 16.12%; in the assay on Escherichia coli it was -0.96%; in the assay with Klebsiella pneumoniae, 11.84%; with Candida albicans, 2.51%; with Cryptococcus neoformans, -5.12%.
Turning to `O=C(Nc1cccnc1)c1cccc([N+](=O)[O-])c1`, the Inhibition with Staphylococcus aureus was 12.72%; with Acinetobacter baumannii, 4.9%; in the assay with Escherichia coli it was 8.22%; with Klebsiella pneumoniae, 4.62%; with Candida albicans it was 7.68%; with Cryptococcus neoformans, -5.39%.
`COc1ccc2nc(-c3ccc(Cl)cc3)cc(C(=O)O)c2c1`: the Inhibition was -2.13% in the assay on Staphylococcus aureus; -6.37% in the assay with Acinetobacter baumannii; 6.47% in the assay on Escherichia coli; 11.49% in the assay on Klebsiella pneumoniae; 35.6% in the assay with Candida albicans; -9.35% with Cryptococcus neoformans.
With `Sc1nccn1-c1c(Cl)cccc1Cl`, the Inhibition was 10.46% with Staphylococcus aureus; 12.03% in the assay with Acinetobacter baumannii; 0.7% in the assay on Escherichia coli; 7.58% in the assay with Klebsiella pneumoniae; 4.08% in the assay with Candida albicans; -8.98% in the assay with Cryptococcus neoformans.
Take `Cc1cc(C)n(C(=N)NC(=O)c2ccc([N+](=O)[O-])cc2)n1`: the Inhibition in the assay on Staphylococcus aureus is 1.83%; in the assay with Acinetobacter baumannii, 1.39%; with Escherichia coli, -7.33%; with Klebsiella pneumoniae, 8.27%; in the assay with Candida albicans it was 3.88%; in the assay on Cryptococcus neoformans, 44.63%.
On to `c1ccc(CSc2nnc3c4ccccc4c4ccccc4c3n2)cc1`, for which the Inhibition with Staphylococcus aureus was -1.68%; with Acinetobacter baumannii it was 11.2%; with Escherichia coli it was 0.12%; in the assay on Klebsiella pneumoniae, 1.09%; with Candida albicans it was 5.6%; with Cryptococcus neoformans, -12.52%.
Take `O=C1CCCC1C(=O)Nc1ccc2ccccc2c1` (stereo unspecified): the Inhibition with Staphylococcus aureus is 9.31%; with Acinetobacter baumannii it was 10.21%; in the assay with Escherichia coli, -4.09%; in the assay with Klebsiella pneumoniae, 17.7%; with Candida albicans, 10.3%; in the assay with Cryptococcus neoformans it was -1.69%.
Take `O=C(C(Cl)Cl)N1CC2CCC(CC2)C1`: the Inhibition is -8.6% in the assay on Staphylococcus aureus; 7.03% with Acinetobacter baumannii; -13.8% with Escherichia coli; 1.03% with Klebsiella pneumoniae; -0.88% in the assay with Candida albicans; 23.84% in the assay with Cryptococcus neoformans.
`Cc1cc2c(c(C#N)c1C)NC=NC2C` (stereo unspecified): the Inhibition in the assay on Staphylococcus aureus was 11.79%; with Acinetobacter baumannii, -0.59%; in the assay with Escherichia coli, 15.46%; in the assay with Klebsiella pneumoniae, 8.12%; in the assay on Candida albicans, -2.89%; with Cryptococcus neoformans it was -13.76%.
Regarding `Nc1ncnc(N2CCOCC2)n1`, the Inhibition in the assay on Staphylococcus aureus was -3.61%; with Acinetobacter baumannii it was -4.78%; in the assay on Escherichia coli, -0.51%; with Klebsiella pneumoniae it was 0.72%; in the assay on Candida albicans it was 2.01%; in the assay on Cryptococcus neoformans, -5.84%.
As to `Nc1nc(O)c2ncn(C3CCCC3)c2n1`, the Inhibition in the assay with Staphylococcus aureus is 3.29%; in the assay with Acinetobacter baumannii, -9.23%; in the assay on Escherichia coli, 3.79%; in the assay on Klebsiella pneumoniae, 16.95%; with Candida albicans, -0.06%; in the assay on Cryptococcus neoformans it was -9.03%.

These data come from ChEMBL document CHEMBL4296182, “CO-ADD screening of NIH NCI Diversity Set V”.
